Data reported in PubChem BioAssay AID1259420 (Broad Institute, 2018).
In all, about 1,000 compounds went through this assay and about 250 (25%) were called active. Roughly 31% stayed inconclusive and do not appear here. How the calls were made is not given here. Only a sample is shown. Entries with a potency or affinity are not part of this list. Numbered stars: 1 amine (or outer) side, 2 acyl side, 3 side chain; on linkers, the order of the positions; unused ones are H or OH. Bridge positions count the residues as written; N and C are the ends. Square brackets hold non-standard residues; d marks the D form. Peptide text beside a SMILES is read from it. * marks the point of attachment. ξ: configuration not given here. pTerphenylCO(4''-OnC5H11) = CCCCCOc1ccc(-c2ccc(-c3ccc(C(=O)*)cc3)cc2)cc1; ξOrn(4,5-diOH) = O=C(C(CC(O)C(O)N[*:3])N[*:1])[*:2]; ξhTyr(βξ-OH,γξ-OH) = NC(C(=O)O)C(O)C(O)c1ccc(O)cc1; ξPro(3ξ-OH,4ξ-Me) = CC1CNC(C(=O)O)C1O; Hyp = O=C(O)[CH]1C[CH](O)CN1

Experiment: T. gondii intracellular growth, IFN-gamma absent, dose response, cell-based (AID 1259420);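 further: host cells were HeLa; final incubation lasted 72 hours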
Settings: Toxoplasma gondii growth in host cells, no IFN-gamma

OC1(c2cccc(C(F)(F)F)c2)CCN(Cc2ccc3[nH]ccc3c2)CC1
max activity (at 19.5 µM unless noted): 6.52% [at 0.16 µM] (inactive)

O=C(Cc1cccnc1)N1CC(=O)N2[C@H](CO)[C@@H](c3ccc(C#CC4CCCCC4)cc3)[C@@H]2C1
max activity (at 0.6 µM): -7.69% (inactive) | max activity (at 19.5 µM): 16.4% (inactive)

Cc1cc(C(=O)N2CCC(c3cc4c(ncn4C)c(NCC4CC4)n3)CC2)ccc1Cl
max activity (at 19.5 µM unless noted): 13.8% (inactive)

O=S(=O)(c1ccc(F)cc1)N1CCCCN2[C@H](C1)[C@H](c1ccc(-c3cncnc3)cc1)[C@@H]2CO
max activity (at 19.5 µM unless noted): 22.3% (inactive)

Cc1ccccc1S(=O)(=O)N1CCCCN2[C@H](C1)[C@@H](c1ccc(C#CCN(C)C)cc1)[C@@H]2CO
max activity (at 19.5 µM unless noted): -29.9% [at 10 µM] (inactive)

Cc1ccccc1-c1ccc([C@H]2[C@H]3CN(S(=O)(=O)Cc4ccccc4)CCCCN3[C@H]2CO)cc1
max activity (at 19.5 µM unless noted): 24.5% (inactive)

Cc1ccccc1S(=O)(=O)N1CCCCN2[C@@H](CO)[C@@H](c3ccc(C#CCN(C)C)cc3)[C@@H]2C1
max activity (at 19.5 µM unless noted): 48.3% (inactive)

COc1cccc(-c2ccc([C@H]3[C@H](CO)N4C(=O)CN(C(=O)c5cccnc5)C[C@@H]34)cc2)c1
max activity (at 19.5 µM unless noted): -9.74% [at 1.2 µM] (inactive)

O=C(C1CCOCC1)N1CC(=O)N2[C@@H](CO)[C@H](c3ccc(/C=C/c4ccccc4)cc3)[C@@H]2C1
max activity (at 19.5 µM unless noted): 7.51% [at 5 µM] (inactive)

CC(=O)N1CCC(N(C)Cc2cc(C(C)(C)C)n[nH]2)CC1
max activity (at 19.5 µM unless noted): -9.85% (inactive)

COCC(=O)N1CCC2(CC1)CC1(CCN(CC(C)C)CC1)C(=O)N2C
max activity (at 19.5 µM unless noted): -12.4% [at 10 µM] (inactive)

COc1cccc(S(=O)(=O)N2CC[C@@H]3[C@H]2c2cc(C#Cc4cccnc4)ccc2N[C@@H]3CO)c1
max activity (at 19.5 µM unless noted): 17.4% (inactive)

O=S(=O)(c1ccccc1F)N1CC[C@@H]2[C@H](CO)Nc3ccc(C4=CCCCC4)cc3[C@@H]21
max activity (at 19.5 µM unless noted): -15.7% [at 5 µM] (inactive)

CNC(=O)NCC1CCC2(CCN(Cc3ccccc3)CC2)CO1 (stereo unspecified)
max activity (at 19.5 µM unless noted): -9.71% [at 2.6 µM] (inactive)

OC[C@H]1[C@H](c2ccc(-c3cccc(F)c3)cc2)[C@H]2CN(Cc3cncnc3)CCCCN21
max activity (at 19.5 µM unless noted): 16.3% (inactive)

N#Cc1c(N2C[C@@H]3NCCO[C@H]3C2)c(F)cc2c(=O)c(C(=O)O)cn(C3CC3)c12
max activity (at 19.5 µM unless noted): 9.32% [at 1.2 µM] (inactive)

Cc1ccc(N2CCC[C@]3(C(=O)O)CN(CCN(C)C)C[C@H]3C2)nn1
max activity (at 19.5 µM unless noted): -23.7% [at 5 µM] (inactive)

COc1cccc(-c2nn(CC3CC3)c3c2[C@@H]2CN(Cc4ccccc4)C[C@@H]2C3)c1
max activity (at 19.5 µM unless noted): 19.1% (inactive)

Cc1ccc(Cl)cc1N(CC(=O)Nc1c(F)cccc1F)S(C)(=O)=O
max activity (at 19.5 µM unless noted): 8.21% [at 1.2 µM] (inactive)

CC(=O)NCC(=O)N1CCC2(CC1)CC(c1ccccc1)C(=O)N2 (stereo unspecified)
max activity (at 19.5 µM unless noted): -12.4% [at 10 µM] (inactive)

CN(C)CCO[C@@H]1CN(C(=O)Cc2ccsc2)[C@H]2CCCO[C@@H]12
max activity (at 19.5 µM unless noted): -11.4% [at 10 µM] (inactive)

CN1CCN(C(=O)Cc2ccsc2)Cc2cccnc21
max activity (at 19.5 µM unless noted): -16.3% [at 2.6 µM] (inactive)

Cc1ccsc1C(=O)N1CCc2nc(-c3cnn(C)c3)nc(NC(C)C)c2C1
max activity (at 19.5 µM unless noted): -6.87% (inactive)

Cc1ccccc1-c1ccc([C@@H]2[C@H]3CN(C(=O)c4ccncc4)CC(=O)N3[C@H]2CO)cc1
max activity (at 19.5 µM unless noted): 7.3% [at 5 µM] (inactive)

CN1[C@@H]2Cn3c(ccc(/C=C/c4ccccc4)c3=O)[C@H]1[C@@H](C(=O)NC1Cc3ccccc3C1)[C@@H]2CO
max activity (at 19.5 µM unless noted): -16.6% [at 2.6 µM] (inactive)

Cc1cnn(C(C)C(=O)N2CCc3[nH]nc(-c4ccc(F)c(F)c4)c3C2)c1 (stereo unspecified)
max activity (at 19.5 µM unless noted): 14% [at 0.16 µM] (inactive)

Nc1ccc(S(=O)(=O)NC(=O)c2ccccc2)cc1
max activity (at 19.5 µM unless noted): 6.39% [at 0.3 µM] (inactive)

CO[C@H]1CCN(c2ccc(C)nn2)[C@H]1Cc1cnn(C)c1
max activity (at 19.5 µM unless noted): 46.8% (inactive)

C[C@]12CCC3=C4CCC(=O)C=C4CC[C@H]3[C@@H]1CC[C@@]2(O)CC#N
max activity (at 19.5 µM unless noted): -3.24% [at 0.3 µM] (inactive)

Cc1nnc(N2C[C@@H](Oc3ncccc3F)[C@@H]3OCCC[C@@H]32)s1
max activity (at 19.5 µM unless noted): -11.4% [at 0.16 µM] (inactive)

C=CCO[C@@H]1CCN(c2cc(OC)ncn2)[C@H]1Cc1cnn(C)c1
max activity (at 19.5 µM unless noted): -8.84% [at 5 µM] (inactive)

Cc1ccc(-c2cc(C(F)(F)F)nn2-c2ccc(S(N)(=O)=O)cc2)cc1
max activity (at 19.5 µM unless noted): -6.96% [at 0.08 µM] (inactive)

CCCNC(=O)C[C@H]1CC[C@@H]2[C@H](COC[C@H](O)CN2C(=O)Nc2ccc(Cl)c(Cl)c2)O1
max activity (at 19.5 µM unless noted): 22.5% (inactive)

COc1ccc(CN2C[C@@H]3C[C@H](C(=O)Nc4ccccc4)[C@@H](C2)O3)cc1
max activity (at 19.5 µM unless noted): 24.7% (inactive)

CCCNC(=O)[C@@H]1[C@@H](CO)[C@@H]2Cn3c(ccc(C4=CCCCC4)c3=O)[C@@H]2N1Cc1ccccc1F
max activity (at 19.5 µM unless noted): 15.2% (inactive)

O=C(c1ccc[nH]1)N1CCC2(CC1)COCCN(c1ncccn1)C2
max activity (at 10 µM): -14% (inactive) | max activity (at 19.5 µM): 9.97% (inactive)

CC(C)CCN1Cc2c(C(=O)NC3CCCCC3)ncn2-c2ccccc2S1(=O)=O
max activity (at 19.5 µM unless noted): 17.3% (inactive)

CO[C@@H]1CCN(c2ncccn2)C[C@@H]1Cc1cccc(C)c1
max activity (at 19.5 µM unless noted): 13.3% (inactive)

CCCCCOc1ccc(-c2ccc(-c3ccc(C(=O)NC4CC(O)C(O)NC(=O)C5C(O)C(C)CN5C(=O)C(C(C)O)NC(=O)C(C(O)C(O)c5ccc(O)cc5)NC(=O)C5CC(O)CN5C(=O)C(C(C)O)NC4=O)cc3)cc2)cc1 (stereo not drawn) ({pTerphenylCO(4''-OnC5H11)}-[ξOrn(4,5-diOH)]T[Hyp][ξhTyr(βξ-OH,γξ-OH)]T[ξPro(3ξ-OH,4ξ-Me)]; lactam 1-C; configuration not given here)
max activity (at 19.5 µM unless noted): 7.96% [at 0.6 µM] (inactive)

O=C1N(c2ccccc2)c2ccccc2C1(Cc1ccncc1)Cc1ccncc1
max activity (at 19.5 µM unless noted): -9.88% [at 5 µM] (inactive)

C/C=C/c1ccc(C2[C@H]3CNC[C@@H]2N3S(=O)(=O)c2ccccc2C)cc1 (stereo partly specified)
max activity (at 19.5 µM unless noted): 20.6% (inactive)

O=C(C[C@H]1CC[C@@H]2[C@H](COC[C@H](O)CN2Cc2cc(F)ccc2F)O1)NCc1ccc(Oc2ccccc2)cc1
max activity (at 19.5 µM unless noted): 29.1% [at 10 µM] (inactive)

O=C(C[C@@H]1CC[C@@H]2[C@H](COC[C@@H](O)CN2C(=O)Nc2cc(Cl)cc(Cl)c2)O1)N1CCOCC1
max activity (at 19.5 µM unless noted): -20.4% [at 10 µM] (inactive)

O=C(C[C@H]1CC[C@H]2[C@@H](COC[C@H](O)CN2S(=O)(=O)c2ccccc2)O1)NCC1CCCCC1
max activity (at 19.5 µM unless noted): -7.1% [at 0.3 µM] (inactive)

O=C(C[C@H]1CC[C@H]2[C@@H](COC[C@@H](O)CN2Cc2cc(F)ccc2F)O1)NCc1ccc(Oc2ccccc2)cc1
max activity (at 19.5 µM unless noted): 24% (inactive)

O=C(C[C@@H]1CC[C@H]2[C@@H](COC[C@H](O)CN2Cc2ccc(Oc3ccccc3)cc2)O1)N1CCN(c2ccccc2)CC1
max activity (at 19.5 µM unless noted): -11.8% [at 1.2 µM] (inactive)

O=C(C[C@@H]1CC[C@@H]2[C@H](COC[C@H](O)CN2S(=O)(=O)c2ccccc2F)O1)N1CCC(Cc2ccccc2)CC1
max activity (at 19.5 µM unless noted): -4.67% [at 0.3 µM] (inactive)

CCCNC(=O)C[C@H]1CC[C@H]2[C@@H](COC[C@@H](O)CN2C(=O)Nc2ccc(Cl)c(Cl)c2)O1
max activity (at 19.5 µM unless noted): -10.6% [at 10 µM] (inactive)

O=C(C[C@H]1CC[C@@H]2[C@H](COC[C@@H](O)CN2Cc2ccc(Oc3ccccc3)cc2)O1)N1CCN(c2ccccc2)CC1
max activity (at 19.5 µM unless noted): 17.6% (inactive)
